Data on 35 compounds can be found in PubChem BioAssay (NCATS).

Values joined by “and” are separate entries in the source; they are usually repeats but may differ in a detail not shown here. Equal values may be shown once. Inconclusive results are not listed. Values without a mark were called inactive. Active and inactive are the calls of the source. The call rests on the fitted dose curve; in most records, active means well fitted curve in either direction with a large enough effect (not every such curve was filed as active); inconclusive means small, poorly fitted or top-dose-only effect, or another doubt; inactive means flat fitted curve, though single readings scatter.
On the % scale 0 is the no-effect control and ±100 the full control effect.

The first experiment in a line: NFAT Signaling Pathway (AID 444). The conditions noted are these: Jurkat NFAT-bla M1, carbachol, beta-lactamase ratio, 5 h; at 7.69 µM (top of the series). The text has this:
NCGC Assay Overview: The nuclear factor of activated T cells (NFAT) family of transcription factors has been found primarily in most immune system cells and some other non-immune cells. NFAT plays the immunomodulatory role, primarily in T-cell activation and differentiation. NFAT target genes are also involved in the regulation of apoptosis and differentiation in non-immune cell types. The NFAT sequence was engineered to the upstream of the ?-lactamase reporter gene and transfected into Jurkat cells with co-transfection of muscarinic receptor1 [provided by Invitrogen Corp]. When an extracellular stimulus, such as carbachol, binds to the GPCR M1 receptor, it stimulates a signaling cascade that activates NFAT response element and ?-lactamase expression by phosphorylating the NFAT binding protein. This cell based ?-lactamase reporter gene assay can accurately monitor any changes occurring along the NFAT pathway, and can be used for screening small molecule inhibitor or activator upon activation by carbachol EC50 concentration. A small molecular library were screened in a titration series resulting in AC50s (can be either IC50s or EC50s).
NCGC Assay Protocol Summary: The cells were prepared in RPMI 1640 medium containing 0.1% dialyzed FBS and 25 mM HEPES at 1.6 x 10^6cell/ml. The assay was performed in 1536-well plate format as follows: 5 ul of cell preparation 23 nl of compounds 1ul of carbachol (final concentration 1 uM) Briefly centrifuge the plates and incubate at 37 °C for 5 hours 1 ul of CCF4 dye mixture Incubate the plates at RT for 1 hour Read the plate in EnVision plate reader (Ex= 405nm, and Em1=460nm and Em2=530nm). The %Activity was determined from the ratio of 460nm/530nm. Data normalization and AC50 calculations were accomplished using GeneData software.
As to `CN1CCCC2(CCN(C(=O)c3csnn3)CC2)C1`, the activity change, negative = inhibition is -27.8%.

On to `N#Cc1cccc(NC(=O)N2CC[C@@]3(CCCN(C(=O)Oc4ccccc4)C3)C2)c1`, for which the activity change, negative = inhibition was -14.8%.

As for `c1cnc(N2CC3(CCNCC3)C2)nc1`, the activity change, negative = inhibition is -1.58%.

For the compound `CC(C)CN1CC[C@@]2(CCCN(C(=O)Oc3ccccc3)C2)C1`, the activity change, negative = inhibition is -1.09%.

Consider `N#Cc1ccc(CN2CC[C@@]3(CCCN(C(=O)Oc4ccccc4)C3)C2)cc1`, for which the activity change, negative = inhibition is -16.4%.

In the case of `CN1CCCC2(CCN(C(=O)c3ccncc3)CC2)C1`, the activity change, negative = inhibition is -16.6%.

As to `Cc1nc2cnc(N3CCNCC3)nc2n(C)c1=O`, the activity change, negative = inhibition was 5.09%.

Turning to `c1cnc(N2CCCC3(CCNCC3)C2)nc1`, the activity change, negative = inhibition was -26.8%.

As for `c1csc(CN2CC[C@@]3(CCCNC3)C2)n1`, the activity change, negative = inhibition was -10%.

On to `c1ccc(N2CCC3(CCNCC3)CC2)cc1`, for which the activity change, negative = inhibition is -12.2%.

Still in this experiment, the particulars now being: Jurkat NFAT-bla M1, carbachol, beta-lactamase ratio, 5 h; at 17.2 µM (top of the series).
Consider `CC(C)C[C@H]1C(=O)N2CCC[C@@H]2[C@@]2(O)O[C@](NC(=O)[C@@H]3C=C4c5cccc6[nH]cc(c56)C[C@@H]4N(C)C3)(C(C)C)C(=O)N12`, for which the activity change, negative = inhibition was -19.6%.

As to `C[C@H](NC(C)(C)C)C(=O)c1cccc(Cl)c1`, the activity change, negative = inhibition is -9.97%.

Consider `N[C@H]1C[C@H]1c1ccccc1`, for which the activity change, negative = inhibition was -3.83%.

For the compound `CC[C@H]1CN2CC[C@@H]1C[C@H]2[C@@H](O)c1ccnc2ccc(OC)cc12`, the activity change, negative = inhibition is -20.4%.

With `CCN1C[C@]2(C)CC[C@H](O)[C@@]34[C@@H]5CC6[C@@H](OC)C[C@@](O)([C@@H]5[C@@H]6O)[C@H](C[C@@H]23)[C@H]14`, the activity change, negative = inhibition is -2.56%.

With `C#CCN(C)C(C)Cc1ccccc1` (stereo unspecified), the activity change, negative = inhibition is -4.45%.

Regarding `C[C@H]1C(=O)O[C@@H]2CCN3CC=C(COC(=O)[C@@](C)(O)[C@@]1(C)O)[C@H]23`, the activity change, negative = inhibition is 3.38%.

For `C[C@H]1CC[C@@]2(NC1)O[C@@H]1C[C@H]3[C@@H]4CC[C@@H]5C[C@@H](O)CC[C@@]5(C)[C@@H]4CC[C@]3(C)[C@@H]1[C@@H]2C`, the activity change, negative = inhibition was 1.76%.

Regarding `CC[N@+]1(C)CCC[C@@H](OC(=O)C(O)(c2ccccc2)c2ccccc2)C1`, the activity change, negative = inhibition is -31.8% (active).

Consider `C=C1[C@@H]2CC[C@H]3[C@@]4(C)C[C@@H](O[C@@H]5O[C@H](CO)[C@H](OS(=O)(=O)O)[C@@H](OS(=O)(=O)O)[C@@H]5OC(=O)CC(C)C)C[C@@H](C(=O)O)[C@H]4CC[C@@]3(C2)[C@H]1O`, for which the activity change, negative = inhibition is 13.2%.

Regarding `COc1ccc(OC)c([C@H](O)[C@H](C)N)c1`, the activity change, negative = inhibition is 4.39%.

Regarding `COc1ccc2c(c1O)-c1c(OC)c(OC)cc3c1[C@H](C2)N(C)CC3`, the activity change, negative = inhibition was -3.12%.

On to `C[C@H]1[C@@H](O)[C@@H](C)/C=C\C=CCC\C=C/C=C\C=C/C=C[C@@H](O[C@H]2O[C@@H](C)[C@@H](O)[C@@H](N)[C@@H]2O)C[C@@H]2O[C@@](O)(C[C@@H](O)[C@H]2C(=O)O)C[C@@H](O)[C@@H](O)CC[C@@H](O)C[C@@H](O)C[C@@H](O)CC(=O)O[C@H]1C`, for which the activity change, negative = inhibition was 1.26%.

Take `C[C@H]1OC[C@@H](C[N+](C)(C)C)O1`: the activity change, negative = inhibition is 147% [activator] (active).

Turning to `C#C[C@@]1(O)CC[C@@H]2[C@@H]3CCC4=CC(=O)CC[C@@]4(C)[C@H]3CC[C@]21C`, the activity change, negative = inhibition is -15.1%.

Consider `O=C(NCNC(=O)N[C@H]1C(=O)NC(=O)N1CO)N[C@H]1C(=O)NC(=O)N1CO`, for which the activity change, negative = inhibition is -14%.

With `COc1ccc(C(=O)OC2C[C@H]3CC[C@@H](C2)N3C)cc1OC` (stereo partly specified), the activity change, negative = inhibition was -18.9%.

On to `CC[C@@]1(c2ccc(N)cc2)CCC(=O)NC1=O`, for which the activity change, negative = inhibition is -14.6%.

As to `C[N+]1(C)[C@@H]2CC[C@H]1CC(OC(=O)[C@@H](CO)c1ccccc1)C2` (stereo partly specified), the activity change, negative = inhibition is -48.4% (active).

With `C[C@@]12CC[C@H](O)C[C@@H]1CC[C@H]1[C@H]2CC[C@@]2(C)[C@@H](C3=CC(=O)OC3)CC[C@]12O`, the activity change, negative = inhibition was -74.9% (active).

On to `C[C@]12CC[C@H](O)C[C@@H]1CC[C@H]1[C@H]2CC[C@]2(C)C(=O)CC[C@@H]12`, for which the activity change, negative = inhibition is 4.61% and 4.01% and -7.96%.

For the compound `CN1CCc2cc3c(cc2[C@@H]1[C@@H]1OC(=O)c2c1ccc1c2OCO1)OCO3`, the activity change, negative = inhibition was 4.41%.

The same experiment, now with this note: Jurkat NFAT-bla M1, carbachol, beta-lactamase ratio, 5 h; at 38 µM (top of the series).
Take `COc1cc(C=C(C#N)C#N)cc(O)c1O`: the activity change, negative = inhibition is -29.4%.

As to `C[C@H](NC(C)(C)C)C(=O)c1cccc(Cl)c1`, the activity change, negative = inhibition was -9.57%.

Turning to `COc1ccc(OC)c([C@H](O)[C@H](C)N)c1`, the activity change, negative = inhibition is 2.27%.

Turning to `CC[C@H]1C(=O)OC[C@H]1Cc1cncn1C`, the activity change, negative = inhibition was 27.4% and 31.8%.

For the compound `CC[C@@]1(c2ccc(N)cc2)CCC(=O)NC1=O`, the activity change, negative = inhibition is 6.21%.

On to `C[N+]1(C)[C@@H]2CC[C@H]1CC(OC(=O)[C@@H](CO)c1ccccc1)C2` (stereo partly specified), for which the activity change, negative = inhibition was -61.2% (active).

For the compound `NNCc1cccc(O)c1`, the activity change, negative = inhibition is -15.7%.

For `C[C@]12CC[C@H](O)C[C@@H]1CC[C@H]1[C@H]2CC[C@]2(C)C(=O)CC[C@@H]12`, the activity change, negative = inhibition is 8.64%.

Regarding `CN1CCc2cc3c(cc2[C@@H]1[C@@H]1OC(=O)c2c1ccc1c2OCO1)OCO3`, the activity change, negative = inhibition was -4.78%.
